# Measurements: ChEMBL document CHEMBL3988442, “University of Dundee, Small-Polar-MMV Screening Library” (2021)
# Out of some 69,000 compounds screened, about 1,000 (1.4%) showed an effect of 50% or more. The list comes from a sample in which strong results are over-represented; it also holds similar structures and randomly drawn compounds.
# Test system: Leishmania donovani
# Assay: Leishmania intramacrophage assay
# Type: functional, organism-based
# Parameters: scale not given: in the data most compounds retested in dose-response had high values
smiles,measurement,setting,value
COc1ccc(OCCc2nnc(NC(C)=O)s2)cc1,Percent Effect,"30.3 µM, […]",-16.84%
O=C(NC1CCS(=O)(=O)C1)c1ccc(SCc2cscn2)cc1 (configuration not stated),Percent Effect,"30.3 µM, […]",10.79%
CCNC(=O)[C@@H]1CCCN1C1(C(=O)NC)CCCCC1.Cl,Percent Effect,"30.3 µM, […]",-2.22%
O=C(c1ccc[nH]1)N1CCCC(c2cc(C(F)(F)F)[nH]n2)C1 (configuration not stated),Percent Effect,"30 µM, 30.03 µM",44.22%
O=C(c1cc[nH]n1)N1CCCC(c2cc(C(F)(F)F)[nH]n2)C1 (configuration not stated),Percent Effect,30 µM,-11.08%
O=C(c1cc(Cl)c[nH]1)N1CCCC(c2cc(C(F)(F)F)[nH]n2)C1 (configuration not stated),Percent Effect,30 µM,52.35%
N#Cc1c(CN2CCCCC2Cn2cncn2)cn2ccccc12 (configuration not stated),Percent Effect,"30.3 µM, […]",-0.3662%
O=C(Cc1ccccc1)NC[C@H]1Cn2ccnc2CO1,Percent Effect,"30.3 µM, […]",5.132%
c1cc2nc(C3CCNCC3)nn2cc1NC1CCC1,Percent Effect,"30.3 µM, […]",33.34%
CCO[C@H]1CO[C@@]2(CCCN(Cc3nc(C)cs3)C2)C1.O=C(O)C(F)(F)F,Percent Effect,"30 µM, 30.03 µM",20.53%
CCCn1nnnc1CN1Cc2ccccc2CC1c1nnc(C)o1 (configuration not stated),Percent Effect,"30.3 µM, […]",14.94%
CCC(CNC(=O)c1nc(=O)[nH][nH]1)Oc1cccc(C(F)(F)F)c1 (configuration not stated),Percent Effect,"30.3 µM, […]",11.69%
Cc1nc(CN2CCO[C@H]3CN(C(=O)c4cccn4C)C[C@H]32)cs1,Percent Effect,"30.3 µM, […]",20.02%
Cc1csc(N2CCN(Cc3cnc(C)s3)CC2C)n1 (configuration not stated),Percent Effect,"30 µM, 30.03 µM",50.44%
CCNC(=O)NC(C)c1nc(-c2ccc(Br)cc2)no1 (configuration not stated),Percent Effect,"30.3 µM, […]",26.95%
Cc1c(-c2c(-c3ccccc3)ncn2[C@@H](C(=O)O)[C@H](C)O)cnn1C,Percent Effect,"30.3 µM, […]",50.58%
Cn1cc(CN2CCC(F)(F)C3(CCN(c4cccnc4)C3)C2)cn1.O=C(O)C(F)(F)F.O=C(O)C(F)(F)F (configuration not stated),Percent Effect,"30.3 µM, […]",0.6501%
Cc1nc(COC(=O)c2cccc3c2OCCO3)no1,Percent Effect,"30.3 µM, […]",59.03%
Cc1ccsc1CN(c1nc(CCN)nc2ccccc12)C1CC1,Percent Effect,"30.3 µM, […]",40.33%
Cc1c(CNCc2nn(-c3ccccc3)c3c2CCC3)cc(C#N)n1C,Percent Effect,"30.3 µM, […]",49.86%
COCC1c2c(cnn2C)CCN1C(=O)c1cccn1C.O=C(O)C(F)(F)F (configuration not stated),Percent Effect,"30.3 µM, […]",51.46%
COc1c(C2CCCN2C(=O)c2c[nH]c3ncccc23)c(C)nn1C (configuration not stated),Percent Effect,"30 µM, 30.03 µM",-19.02%
O=C(Cc1nc(-c2ccncc2)n[nH]1)N1CCOCC1,Percent Effect,"30.3 µM, […]",-34.22%
CC(=O)N1C[C@H]2C3(CCN(S(C)(=O)=O)CC3)CC[C@@]2(C(=O)N(C)C)C1,Percent Effect,"30.3 µM, […]",-12.02%
COc1ccc(CN2C[C@@H](CN(C)C)[C@@H](CO)C2)cc1OC,Percent Effect,"30.3 µM, […]",51.5%
CCC(=O)c1ccccc1NN1c2ccccc2C(=O)C1(C)OC (configuration not stated),Percent Effect,"30.3 µM, […]",62.96%
COc1cccc(CN(C)C(=O)c2ccc(NC(C)=O)s2)c1OC,Percent Effect,"30.3 µM, […]",52.82%
CC1(C)Cc2c(cnn2-c2ccccc2)C(NC2CCSCC2)C1 (configuration not stated),Percent Effect,"30.3 µM, […]",17.91%
Cc1nc(CN2CCc3ncnc(-c4ccncc4)c3CC2)cs1.O=C(O)C(F)(F)F.O=C(O)C(F)(F)F,Percent Effect,"30.3 µM, […]",3.502%
CCCS(=O)(=O)CC(=O)N1CCN(CC2CC2)c2ccccc21,Percent Effect,"30.3 µM, […]",3.775%
Cc1csc(CCCNC(=O)NC2CC(=O)N(C(C)(C)C)C2)n1 (configuration not stated),Percent Effect,"30.3 µM, […]",22.59%
Cc1ncoc1C(=O)N1CCOC(CCCC(C)C)C1 (configuration not stated),Percent Effect,"30.3 µM, […]",-28.53%
CCNC(=O)[C@@H]1C[C@H](N)CN1Cc1ccc(-c2cc[nH]n2)o1,Percent Effect,"30.3 µM, […]",11.56%
COc1ccccc1N1CC(NC(=O)c2cc(C(C)C)nn2C)CC1=O (configuration not stated),Percent Effect,"30.3 µM, […]",57.19%
C[C@@H]1CN(Cc2nc(Cc3ccccc3F)no2)C[C@H](C)O1,Percent Effect,"30.3 µM, […]",14.95%
O=C(Nc1cccc(N2CCN(CC3CC3)CC2)c1)N1CCCC1,Percent Effect,"30.3 µM, […]",55.96%
O=C(CSc1ccncc1)NC1CC(=O)N(CCc2ccccc2)C1 (configuration not stated),Percent Effect,"30.3 µM, […]",1.719%
CC(C)Nc1nc2c(cc1C(=O)NCC1CC1)CCNCC2.O=C(O)C(F)(F)F.O=C(O)C(F)(F)F,Percent Effect,"30 µM, 30.03 µM",30.72%
Cc1nc2c(c(NCCc3nc4c(s3)CCCC4)n1)CCNCC2,Percent Effect,"30.3 µM, […]",49.04%
CCn1c(N)nc2cc(C(=O)NCCc3ccccc3F)cnc21,Percent Effect,"30.3 µM, […]",-34.47%
CCN1CCCC(O)(CNCc2ccncc2)C1 (configuration not stated),Percent Effect,"30.3 µM, […]",-12.57%
COCCCNC(=O)c1c(-n2cnnn2)sc2c1CCC2,Percent Effect,"30.3 µM, […]",9.721%
COc1cccc(-c2cccc(N3CCC(N[C@@H]4CCOC4)CC3)c2)c1,Percent Effect,"30.3 µM, […]",96%
Cc1ccc(SCCN(C)C(=O)c2cn([C@H]3CC[C@@H](N)CC3)nn2)cc1,Percent Effect,"30.3 µM, […]",-26.18%
Cc1nc(CN(C)C)cc(N2CCCC(COc3ccc(F)cc3)C2)n1 (configuration not stated),Percent Effect,"30.3 µM, […]",-8.427%
CC(OCc1ccccc1)C(=O)NC1CCN(CC(N)=O)CC1 (configuration not stated),Percent Effect,"30.3 µM, […]",21.11%
Cc1cc(N2CCC(O)CC2)nc(C)n1,Percent Effect,"30.3 µM, […]",1.581%
